From article PMC10668032, “Altered binding affinity of SIX1-Q177R correlates with enhanced WNT5A and WNT pathway effector expression in Wilms tumor” come the findings set out here.

In all, about 33,000 sequences were measured (“e-score”: median about -0.053, highest 2% from about 0.38 on). The list comes from a sample in which the highest values are over-represented; it also holds similar and randomly drawn sequences.

The assay addresses T1, SIX1 homeodomain (reference allele) (human, UniProt Q15475 108-198).
T1 sequence: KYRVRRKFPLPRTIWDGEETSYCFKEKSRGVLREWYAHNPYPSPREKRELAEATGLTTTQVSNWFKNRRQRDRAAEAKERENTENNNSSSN
Kind of assay: universal protein binding microarray; Universal all-10-mer PBM (8x60K, AMADID 030236), 300 nM GST-tagged protein, Alexa Fluor 488 anti-GST; buffer, salt, pH and temperature not stated (as in Berger); high values mean tight binding. Conditions: protein: ivt; tags: N-terminal GST; dsDNA, one strand shown. The procedure, abridged: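 Homeodomains carrying a GST tag were produced by in vitro transcription/translation, then quantified by anti-GST western blot against a recombinant GST standard curve. Duplicate applications at 300 nM final concentration were made to universal 'all 10-mer' protein binding microarrays in 8×60K format. The Universal PBM Analysis Suite was used to express binding as 8-mer E-scores.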
Take AGGTATTA: the binding signal is 0.385 ± 0.0849 E-score.
Take ACACCGCG: the binding signal worked out at 0.283 ± 0.0738 E-score.
With ATCAAAAA, the binding signal was found to be 0.153 ± 0.0897 E-score.
The same measure for GGATATAC: 0.406 ± 0.0168 E-score; for GAGGGATC: 0.397 ± 0.00899 E-score; for AGTATCCC: 0.412 ± 0.00869 E-score.
As to CGGGTGTA, the binding signal turned out to be 0.265 ± 0.0586 E-score.
The same measure for AATCCGAT: 0.3407 ± 0.0025 E-score.
In the case of CAGATCCG it was 0.322 ± 0.0638 E-score; in that of AGGATCGG, 0.32 ± 0.0208 E-score; in that of CCATCTAC, 0.161 ± 0.00787 E-score.
As for ATCCGAAA, the binding signal is 0.246 ± 0.022 E-score.
On to CAGTGTAG, for which the binding signal was found to be 0.161 ± 0.0252 E-score.
In the case of GGTTGATA, the binding signal amounted to 0.384 ± 0.0228 E-score.
As for CCAACACC, the binding signal is 0.291 ± 0.0364 E-score.
In the case of AGATCATG, the binding signal stood at 0.295 ± 0.0208 E-score.
For the sequence CTCTGATA, the binding signal worked out at 0.312 ± 0.08 E-score.
The same measure for GAACTATC: 0.23 ± 0.0598 E-score; for AGTCGGAT: 0.296 ± 0.0281 E-score; for AGTATCTA: 0.347 ± 0.0371 E-score.
Turning to GATATTTA, the binding signal came to 0.157 ± 0.127 E-score.
Regarding TACATCCA, the binding signal turned out to be 0.156 ± 0.0562 E-score.
Regarding GGCGGGTA, the binding signal came out at 0.228 ± 0.0067 E-score.
With CTGAAACC, the binding signal was 0.155 ± 0.0131 E-score.
In the case of ATCAGGAA it was 0.165 ± 0.0245 E-score.
Turning to CACGTATC, the binding signal was found to be 0.433 ± 0.00889 E-score.
The same measure for CGTATATA: 0.253 ± 0.0289 E-score.
Consider GCATACAC, for which the binding signal is 0.155 ± 0.0339 E-score.
AGTAGTAT: the binding signal was 0.349 ± 0.0523 E-score.
In the case of ACGTCTCA, the binding signal came out at 0.322 ± 0.0324 E-score.
As to AGAGATAG, the binding signal came out at 0.153 ± 0.0279 E-score.
Regarding ATGGGATC, the binding signal is 0.368 ± 0.0389 E-score.
As to GGTGTAAA, the binding signal came out at 0.198 ± 0.028 E-score.
The same measure for GATATGCA: 0.4032 ± 0.00302 E-score; for GAGACGGA: 0.272 ± 0.0111 E-score.
As for ATGGTATC, the binding signal was determined as 0.469 ± 0.00713 E-score.
In the case of CGGTGTGA, the binding signal was 0.204 ± 0.0905 E-score.
Consider AGTCATAT, for which the binding signal came out at 0.257 ± 0.0554 E-score.
As to ATACCACA, the binding signal came out at 0.3 ± 0.00694 E-score.
Take ATATGCGC: the binding signal stood at 0.27 ± 0.0371 E-score.
For ACGATAGG, the binding signal stood at 0.269 ± 0.00971 E-score.
Take CCCAAGCA: the binding signal is 0.263 ± 0.00886 E-score.
As for ACCTATCT, the binding signal turned out to be 0.195 ± 0.01 E-score.
In the case of ATCATTCG it was 0.294 ± 0.00745 E-score; in that of CCCTGATA, 0.36 ± 0.00422 E-score; in that of AGGATCTC, 0.292 ± 0.0258 E-score.
On to ATCTGGGC, for which the binding signal was determined as 0.24 ± 0.0045 E-score.
On to GCCGATCA, for which the binding signal turned out to be 0.229 ± 0.0129 E-score.
CCAGGAGA: the binding signal is 0.158 ± 0.0169 E-score.
Turning to ACAATACG, the binding signal amounted to 0.25 ± 0.0363 E-score.
In the case of ACGGATCT it was 0.324 ± 0.0553 E-score; in that of TATCAAGA, 0.302 ± 0.0583 E-score; in that of ACCGATAT, 0.396 ± 0.00927 E-score.
For the sequence CTGTATCC, the binding signal was determined as 0.387 ± 0.0293 E-score.
With GTGTCACA, the binding signal turned out to be 0.375 ± 0.0203 E-score.
On to ATCAGGAG, for which the binding signal is 0.188 ± 0.0305 E-score.
Turning to ATACCTCG, the binding signal came out at 0.342 ± 0.0353 E-score.
With GAGCTGGA, the binding signal is 0.177 ± 0.0153 E-score.
Regarding TCGTATAA, the binding signal came to 0.194 ± 0.0979 E-score.
In the case of ATATTATA it was 0.333 ± 0.0863 E-score; in that of ATCATAAC, 0.2814 ± 0.00204 E-score; in that of ATATCTTC, 0.365 ± 0.0612 E-score.
ATAGGATC: the binding signal amounted to 0.367 ± 0.0232 E-score.
The same measure for ATCGAGTA: 0.226 ± 0.00853 E-score; for AGATCAAT: 0.3827 ± 0.00302 E-score; for GTGTCCGA: 0.217 ± 0.0111 E-score.
In the case of ATACCGGC it was 0.319 ± 0.00766 E-score; in that of ATCCCCAA, 0.294 ± 0.0584 E-score.
The same measure for GCGATATA: 0.399 ± 0.0347 E-score; for TACACTGA: 0.178 ± 0.0145 E-score; for CCCCATCG: 0.152 ± 0.0278 E-score.
As to ATCTCAAG, the binding signal is 0.215 ± 0.0235 E-score.
With CCGATACC, the binding signal was determined as 0.478 ± 0.00955 E-score.
For AATACCCC, the binding signal came to 0.4268 ± 0.000757 E-score.
Consider ATATACTC, for which the binding signal was determined as 0.354 ± 0.0664 E-score.
As to AGGGGGTA, the binding signal was found to be 0.294 ± 0.0383 E-score.
As to ATACCATC, the binding signal is 0.384 ± 0.0257 E-score.
The same measure for GTATCCCA: 0.388 ± 0.0324 E-score; for AGATCGTA: 0.237 ± 0.00569 E-score.
CACCGATA: the binding signal came to 0.374 ± 0.0197 E-score.
The same measure for ATATTCCC: 0.305 ± 0.0527 E-score; for AGTATATC: 0.383 ± 0.0642 E-score.
In the case of GATAGGAC it was 0.22 ± 0.0517 E-score.
For CGATCGCC, the binding signal worked out at 0.257 ± 0.026 E-score.
As for CTATCACC, the binding signal was 0.35 ± 0.0258 E-score.
As for ACATGAGA, the binding signal stood at 0.183 ± 0.0219 E-score.
For ATAAGGTA, the binding signal is 0.247 ± 0.0353 E-score.
